Screening results as filed in PubChem.
Tb PGK inh = qHTS Assay to Find Inhibitors of Phosphoglycerate Kinase; Phosphoglycerate kinase, glycosomal (Trypanosoma brucei brucei), P07378; PGK/GAPDH coupled, Kinase-Glo luminescence, 60 min; Potency, µM (doses to about 57.5 µM), hits mostly inhibitors; 380,000 tested, 0.043% active; further: nearly all actives have a fitted effect of over 60% in size
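Recombinant glycosomal PGK reaction used 1,3-bisphosphoglycerate generated in-well by GAPDH (100nM final) in 100mM TEA pH 7.6, 5mM MgCl2, 0.01% Tween-20. After 60 minutes at room temperature, ATP was read by Kinase-Glo Plus luminescence end-point.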
RGS4 inh = Inhibitors of Regulator of G Protein Signaling (RGS) 4: qHTS. Potency, µM (titrated, usually from 114 µM), actives largely listed as inhibitors. Transcreener GDP fluorescence polarization, RGS4-accelerated GTP hydrolysis. Regulator of G-protein signaling 4 (Homo sapiens), P49798. 390,000 tested, 0.039% active; further: nearly all actives have a fitted effect of over 75% in size
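MLSMR compounds (23 nl, pin-transferred) preincubated 10 min at room temperature with a 500nM (2x) first reagent, then RGS4 at 900nM (2x) plus Transcreener GDP mix added; fluorescence polarization (620/688 nm) read before and after 90 min at 30 °C.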
GCN5L2 inh-1 = qHTS Assay for Inhibitors of GCN5L2 | Histone acetyltransferase KAT2A (Homo sapiens), Q92830 | GCN5L2 HAT assay, ThioGlo1 CoA-SH fluorescence | Potency, µM (doses to about 58.9 µM), hits mostly inhibitors | 390,000 tested, 0.21% active | AID 504327, 2011
Target sequence (Q92830 whole entry, looked up): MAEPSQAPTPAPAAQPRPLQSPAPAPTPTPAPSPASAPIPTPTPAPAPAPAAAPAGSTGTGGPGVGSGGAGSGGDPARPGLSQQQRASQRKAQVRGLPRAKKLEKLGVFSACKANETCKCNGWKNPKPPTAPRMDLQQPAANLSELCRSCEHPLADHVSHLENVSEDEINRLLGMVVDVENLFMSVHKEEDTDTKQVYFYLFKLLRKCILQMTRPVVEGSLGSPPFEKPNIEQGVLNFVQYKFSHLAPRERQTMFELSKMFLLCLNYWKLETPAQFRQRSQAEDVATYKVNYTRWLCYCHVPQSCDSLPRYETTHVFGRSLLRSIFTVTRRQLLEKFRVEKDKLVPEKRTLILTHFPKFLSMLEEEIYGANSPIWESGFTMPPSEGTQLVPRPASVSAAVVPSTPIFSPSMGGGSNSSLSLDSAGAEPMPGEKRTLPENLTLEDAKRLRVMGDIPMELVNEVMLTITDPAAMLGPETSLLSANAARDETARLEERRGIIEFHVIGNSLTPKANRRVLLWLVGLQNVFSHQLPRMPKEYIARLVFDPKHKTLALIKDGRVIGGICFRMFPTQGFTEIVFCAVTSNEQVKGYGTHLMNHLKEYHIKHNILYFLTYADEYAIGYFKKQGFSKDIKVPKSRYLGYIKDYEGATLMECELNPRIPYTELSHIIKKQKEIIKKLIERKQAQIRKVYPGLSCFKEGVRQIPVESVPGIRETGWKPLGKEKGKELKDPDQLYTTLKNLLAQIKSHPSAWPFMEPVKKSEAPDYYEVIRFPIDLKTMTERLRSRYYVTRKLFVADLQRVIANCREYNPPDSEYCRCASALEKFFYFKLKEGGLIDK
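Enzyme at 20nM final was mixed with library compounds for 15 min at room temperature. Peptide H3(1-25) at 75uM, acetyl-CoA at 70uM and ThioGlo1 at 50uM were then added. Plates were read immediately and after 20 min (Ex340nm/Em540nm).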
KCNH2 3.1 block = qHTS for Inhibitors of KCHN2 3.1: Mutant qHTS | U2OS KCNH2 3.1, thallium flux FluxOr; active compounds read low | activity change, % (tested at about 1.8 µM) | 340,000 tested, 0.95% active | AID 720553, 2013;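 active means maximum activity change below -70%; inconclusive means maximum activity change from -70% to -50%; inactive means maximum activity change above -50%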;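 further: thallium influx rate constant from kinetic fluorescence after stimulation buffer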
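Thallium flux read-out: FluxOr dye with Red40 quencher in HBSS/HEPES, 45 min at RT. Rate constants from kinetic reads were normalized to positive and negative DMSO controls. Cells: U2OS virally expressing the 3.1 isoform.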
KCNH2 WT inh = qHTS for Inhibitors of KCHN2 3.1: Wildtype qHTS; U2OS, BacMam KCNH2, thallium flux FluxOr; active compounds read low; activity change, % at 1.84 µM; 340,000 tested, 0.37% active;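 active means maximum activity change below -70%; inconclusive means maximum activity change between -70% and -50%; inactive means maximum activity change above -50%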
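U2OS cells transduced with wild-type KCNH2 virus are loaded with FluxOr dye for 45 min, and thallium flux is measured in kinetic reads before and after stimulation buffer. Rate constants are normalized to DMSO controls.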
Pin1 inh = qHTS Assay to Find Inhibitors of Pin1; Pin1 FP peptide displacement, HiFluor488, 10 min; Potency, µM (doses to about 115 µM), usual class: inhibitors; 390,000 tested, 0.009% active; AID 504891, 2011; active means well fitted inhibition curve with a large enough effect in the polarisation, with a control signal flat, not every such curve was filed as active; inconclusive means small, poorly fitted or top-dose-only effect, or effect the other way, or a change in a side signal; inactive means no such curve, though single readings can be large or run the other way; the % refers to the polarisation
GCN5L2 inh-2 = qHTS Assay for Inhibitors of GCN5L2: Hit confirmation | shares compounds with GCN5L2 inh-1 | GCN5L2 HAT, ThioGlo1 CoA fluorescence, 20 min | Potency, µM, most hits filed as inhibitors | 140 tested, 70% active | AID 588347, 2011
Of the large screens only hits and unclear results are named; the others gave an inactive call (follow-up assays come after a bar, where shown). Rows were chosen to be rich in hits. Some 1.2% of all compounds tested hit in one or more screens of this group. Unless noted, the call rests on the fitted dose curve; in most records, active means well fitted curve in the direction sought with a large enough effect; inconclusive means small, poorly fitted or top-dose-only effect, or another doubt; inactive means no such curve, though single readings can be large; an effect the other way counts as inactive or inconclusive.

CC1CCN(CCCNC(=O)c2cc3c(s2)-c2ccccc2OC3)CC1	none
Cc1cccc(CNc2ncncc2-c2ccccc2CN(C)C)c1	none (no result: Tb PGK inh, RGS4 inh, KCNH2 3.1 block, KCNH2 WT inh, Pin1 inh)
O=C(CCCc1c[nH]c2ccccc12)NCCc1c[nH]c2ccccc12	none
CCCCCC(O)c1ccc([C@H]2CCC(=O)[C@@H]2CCCCCCC(=O)O)cc1 (some centres not stated)	none (no result: Tb PGK inh, RGS4 inh, KCNH2 3.1 block, KCNH2 WT inh, Pin1 inh)
Cc1ccc(Nc2c(-c3ccc(N(C)C)cc3)nc3ccccn23)cc1	none (no result: KCNH2 3.1 block, KCNH2 WT inh)
O=C(COC(=O)c1ccccc1)Nc1ncc([N+](=O)[O-])s1	Tb PGK inh inconclusive, GCN5L2 inh-1 inconclusive (no result: Pin1 inh) | GCN5L2 inh-2 4.6
O=S(=O)(c1ccc(Br)cc1)N1CCCN(Cc2cccc(F)c2)CC1	none
Cc1cccc(OCC(=O)Nc2cccc(OCc3cc(=O)n4cccc(C)c4n3)c2)c1	none (no result: KCNH2 3.1 block, KCNH2 WT inh)
O=C(O)C1OC(Oc2c(-c3ccc(O)c(O)c3)oc3cc(O)cc(O)c3c2=O)C(O)C(O)C1O (configuration not stated)	Tb PGK inh 25.1µM, Pin1 inh inconclusive
COc1cccc(C(=O)NC(=S)N2CCN(c3ccc(C(F)(F)F)cc3[N+](=O)[O-])CC2)c1	none
COc1cccc(C2c3c(ncn(-c4cccc(Cl)c4)c3=N)Oc3ccc4ccccc4c32)c1 (configuration not stated)	none (no result: Tb PGK inh, RGS4 inh, GCN5L2 inh-1, KCNH2 3.1 block, KCNH2 WT inh)
O=C(CN1CCC(n2nnc3cc(F)ccc32)CC1)NC1CC1	none
COc1cc(C)ccc1OCCSc1nc2ccc(NC(=O)c3ccccc3F)cc2s1	none (no result: KCNH2 3.1 block, KCNH2 WT inh)
O=C(CS(=O)(=O)Cc1ccccc1)NCCc1ccc(F)cc1	GCN5L2 inh-1 inconclusive, KCNH2 3.1 block -78.4
CSS(=O)(=O)c1cccc2cccnc12	RGS4 inh inconclusive, GCN5L2 inh-1 8.9µM | GCN5L2 inh-2 5.8
CCc1ccc(NC(=O)N(Cc2c[nH]c3ccccc23)C2CCCCCC2)cc1	none (no result: KCNH2 3.1 block, KCNH2 WT inh)
CCOC(=O)C1CCCN(C(=O)c2cc(-c3ccco3)nc3ccccc23)C1 (configuration not stated)	Tb PGK inh inconclusive, RGS4 inh inconclusive, GCN5L2 inh-1 28µM (no result: Pin1 inh) | GCN5L2 inh-2 18
Cc1c(Cl)cccc1NC(=O)CNC(=O)Cc1c[nH]c2ccccc12	none
CCN(CC)C(=O)COC(=O)c1cc(-c2ccco2)nc2ccccc12	GCN5L2 inh-1 inconclusive, Pin1 inh inconclusive | GCN5L2 inh-2 32
O=C(CN1CCCCCC1)NN(Cc1ccccc1)c1ccccc1	KCNH2 3.1 block -95
Cc1ccc(S(=O)(=O)NC(C(=O)Oc2ccc3c(C(F)(F)F)cc(=O)oc3c2)c2ccccc2)cc1 (configuration not stated)	GCN5L2 inh-1 inconclusive | GCN5L2 inh-2 inconclusive
O=C(O)c1ccc(N2N=C(c3ccccc3)CC2c2ccccc2)cc1 (configuration not stated)	GCN5L2 inh-1 16µM | GCN5L2 inh-2 14
CC(CCc1ccccc1)NC(=S)NC(=O)c1ccco1 (configuration not stated)	none
O=C(/C=C/c1ccc(Cl)cc1Cl)N1CCN(c2ccccc2[N+](=O)[O-])CC1	KCNH2 3.1 block -95, KCNH2 WT inh inconclusive
O=C(C1=NN(c2ccccc2)C2C(=O)N(c3cccc(Cl)c3)C(=O)C12)c1ccccc1 (configuration not stated)	GCN5L2 inh-1 25µM, Pin1 inh inconclusive | GCN5L2 inh-2 36
CC(=O)N1c2ccccc2[C@@H](C)[C@@H]1C	none
O=C(/C=C/c1ccc(Cl)cc1Cl)N1CCN(c2ccc([N+](=O)[O-])c(N3CCOCC3)c2)CC1	none
Cc1ccc(S(=O)(=O)/N=C2/C=C(Sc3ncn[nH]3)C(=O)c3ccccc32)cc1	Tb PGK inh inconclusive, GCN5L2 inh-1 22µM (no result: Pin1 inh) | GCN5L2 inh-2 1.3
COC(=O)c1scc2c(=O)cc(C(F)(F)F)[nH]c12	GCN5L2 inh-1 22µM, Pin1 inh inconclusive (no result: KCNH2 3.1 block, KCNH2 WT inh) | GCN5L2 inh-2 36
CCc1ccc([C@@H]2CC=C(C(=O)O)[C@H](c3ccc(C(C)(C)C)cc3)N2S(=O)(=O)c2ccc(C)cc2)cc1	Tb PGK inh inconclusive, GCN5L2 inh-1 18µM (no result: KCNH2 3.1 block, Pin1 inh) | GCN5L2 inh-2 18
CC(=O)Nc1ccc(C2=NN(c3ccccc3)C(c3ccccc3)C2)cc1 (configuration not stated)	GCN5L2 inh-1 inconclusive | GCN5L2 inh-2 36
Cc1ccc(S(=O)(=O)N2[C@@H](c3ccc(C(C)(C)C)cc3)C(C(=O)O)=CC[C@H]2c2ccc(C(C)C)cc2)cc1	Tb PGK inh inconclusive, GCN5L2 inh-1 14µM (no result: Pin1 inh) | GCN5L2 inh-2 13
N=C1/C(=C/c2ccc(-c3cccc(C(=O)O)c3)o2)C(=O)N=C2SC=C(c3ccccc3)N12	Tb PGK inh inconclusive, RGS4 inh inconclusive, GCN5L2 inh-1 22µM, Pin1 inh inconclusive | GCN5L2 inh-2 16
COC(=O)c1sccc1NC(=O)CC1C(=O)NCCN1C(=O)c1c(F)cccc1Cl (configuration not stated)	GCN5L2 inh-1 inconclusive | GCN5L2 inh-2 inconclusive
CC(=O)N1c2ccccc2C2(O)N=C(C)SC12 (configuration not stated)	RGS4 inh inconclusive, GCN5L2 inh-1 7.9µM | GCN5L2 inh-2 9.1
CCOCCCNC(=O)C(=O)Nc1c2c(nn1-c1ccc(OC)cc1)CSC2	none (no result: KCNH2 3.1 block, KCNH2 WT inh)
CCn1c(=O)c2cc(C(=O)N3CCN(c4cccc(Cl)c4)CC3)sc2c2ccccc21	none (no result: KCNH2 3.1 block, KCNH2 WT inh)
N#C/C(=C\c1cccs1)C(=O)c1ccccc1Cl	RGS4 inh inconclusive, GCN5L2 inh-1 inconclusive | GCN5L2 inh-2 inconclusive
COc1c2c(cc3c1C(CC(O)Cc1ccccc1)N(C)CC3)OCO2 (configuration not stated)	RGS4 inh inconclusive, KCNH2 3.1 block inconclusive
COc1ccc(Cl)cc1NC(=O)c1cc(-c2ccccc2O)n[nH]1	none
Nc1cc(OC(=O)c2cccs2)nn1S(=O)(=O)c1ccccc1	none
O=C(NCCS(=O)(=O)c1ccc(Cl)cc1)c1ccc(F)cc1	none
